In the supplement of paper PMC8975748:
Counter-ions that a name gives are not always drawn. ± gives the standard deviation of the averaged measurements.

Experiments:
[1] = system: Saccharomyces cerevisiae BY4741 SeMeCo community; assay: mean cell size (pixel area) (pixels); higher = larger cells; conditions: 10 µM; 24 h; SM minimal medium
Outline: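 Harmony analysis of automated confocal images of paraformaldehyde-fixed yeast gave the mean cell pixel area per well. The yeast was a Saccharomyces cerevisiae BY4741 community carrying four plasmids, each with a fluorescent marker and each complementing one auxotrophy, incubated for 24 h in SM medium containing drug at a final 10 µM in 384-well plates. Results are averaged over 3 replicates. Same SeMeCo high-content imaging drug screen: Selleck FDA-approved drugs at 10 µM, 24 h in SM medium, 384-well plates, 3 replicates.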

[2] = system: Saccharomyces cerevisiae BY4741 SeMeCo community; assay: z-score of prototroph abundance vs DMSO median; higher = larger share of this subpopulation than in DMSO controls; conditions: 10 µM; 24 h; SM minimal medium; subpopulation (auxotrophy): Prototroph
Outline: (§1)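 A Saccharomyces cerevisiae BY4741 community carried four plasmids, each restoring one auxotrophy and encoding a distinct fluorescent protein. It was pre-grown overnight to OD600 1.0, diluted to 0.3, and 70 µl was added to 384-well plates acoustically predosed with library drugs (10 µM final), then grown 24 h in minimal SM medium. Cells were paraformaldehyde-fixed and imaged by automated confocal microscopy, with single-auxotroph fluorescent strains setting thresholds and autofluorescence correction. Each subpopulation's abundance was scored as a z-score against the vehicle-well median.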

[3] = system: Saccharomyces cerevisiae BY4741 SeMeCo community; assay: z-score of subpopulation abundance vs DMSO median, subpopulation auxotrophic for M; higher = larger share of this subpopulation than in DMSO controls; conditions: 10 µM; 24 h; SM minimal medium; subpopulation (auxotrophy): M
Outline: as §1

[4] = system: Saccharomyces cerevisiae BY4741 SeMeCo community; assay: z-score of subpopulation abundance vs DMSO median, subpopulation auxotrophic for L; higher = larger share of this subpopulation than in DMSO controls; conditions: 10 µM; 24 h; SM minimal medium; subpopulation (auxotrophy): L
Outline: as §1

[5] = system: Saccharomyces cerevisiae BY4741 SeMeCo community; assay: z-score of subpopulation abundance vs DMSO median, subpopulation auxotrophic for U; higher = larger share of this subpopulation than in DMSO controls; conditions: 10 µM; 24 h; SM minimal medium; subpopulation (auxotrophy): U
Outline: as §1

[6] = system: Saccharomyces cerevisiae BY4741 SeMeCo community; assay: z-score of subpopulation abundance vs DMSO median, subpopulation auxotrophic for H; higher = larger share of this subpopulation than in DMSO controls; conditions: 10 µM; 24 h; SM minimal medium; subpopulation (auxotrophy): H
Outline: as §1

[7] = system: Saccharomyces cerevisiae BY4741 SeMeCo community; assay: z-score of subpopulation abundance vs DMSO median, subpopulation auxotrophic for LU; higher = larger share of this subpopulation than in DMSO controls; conditions: 10 µM; 24 h; SM minimal medium; subpopulation (auxotrophy): LU
Outline: as §1

[8] = system: Saccharomyces cerevisiae BY4741 SeMeCo community; assay: z-score of subpopulation abundance vs DMSO median, subpopulation auxotrophic for LM; higher = larger share of this subpopulation than in DMSO controls; conditions: 10 µM; 24 h; SM minimal medium; subpopulation (auxotrophy): LM
Outline: as §1

[9] = system: Saccharomyces cerevisiae BY4741 SeMeCo community; assay: z-score of subpopulation abundance vs DMSO median, subpopulation auxotrophic for HM; higher = larger share of this subpopulation than in DMSO controls; conditions: 10 µM; 24 h; SM minimal medium; subpopulation (auxotrophy): HM
Outline: as §1

[10] = system: Saccharomyces cerevisiae BY4741 SeMeCo community; assay: z-score of subpopulation abundance vs DMSO median, subpopulation auxotrophic for HU; higher = larger share of this subpopulation than in DMSO controls; conditions: 10 µM; 24 h; SM minimal medium; subpopulation (auxotrophy): HU
Outline: as §1

[11] = system: Saccharomyces cerevisiae BY4741 SeMeCo community; assay: z-score of subpopulation abundance vs DMSO median, subpopulation auxotrophic for UM; higher = larger share of this subpopulation than in DMSO controls; conditions: 10 µM; 24 h; SM minimal medium; subpopulation (auxotrophy): UM
Outline: as §1

[12] = system: Saccharomyces cerevisiae BY4741 SeMeCo community; assay: z-score of subpopulation abundance vs DMSO median, subpopulation auxotrophic for HL; higher = larger share of this subpopulation than in DMSO controls; conditions: 10 µM; 24 h; SM minimal medium; subpopulation (auxotrophy): HL
Outline: as §1

[13] = system: Saccharomyces cerevisiae BY4741 SeMeCo community; assay: z-score of subpopulation abundance vs DMSO median, subpopulation auxotrophic for HLU; higher = larger share of this subpopulation than in DMSO controls; conditions: 10 µM; 24 h; SM minimal medium; subpopulation (auxotrophy): HLU
Outline: as §1

[14] = system: Saccharomyces cerevisiae BY4741 SeMeCo community; assay: z-score of subpopulation abundance vs DMSO median, subpopulation auxotrophic for HUM; higher = larger share of this subpopulation than in DMSO controls; conditions: 10 µM; 24 h; SM minimal medium; subpopulation (auxotrophy): HUM
Outline: as §1

[15] = system: Saccharomyces cerevisiae BY4741 SeMeCo community; assay: z-score of subpopulation abundance vs DMSO median, subpopulation auxotrophic for LUM; higher = larger share of this subpopulation than in DMSO controls; conditions: 10 µM; 24 h; SM minimal medium; subpopulation (auxotrophy): LUM
Outline: as §1

[16] = system: Saccharomyces cerevisiae BY4741 SeMeCo community; assay: z-score of subpopulation abundance vs DMSO median, subpopulation auxotrophic for HLUM; higher = larger share of this subpopulation than in DMSO controls; conditions: 10 µM; 24 h; SM minimal medium; subpopulation (auxotrophy): HLUM
Outline: as §1

CC(C)[N+]1(C)[C@@H]2CC[C@H]1C[C@@H](OC(=O)C(CO)c1ccccc1)C2 (stereo partly drawn) [Ipratropium Bromide]
mean cell size [1]: 12.4 ± 0.27
z-score of prototroph abundance [2]: 0.41
z-score of subpopulation abundance [3]: -0.02
z-score of subpopulation abundance [4]: 0.58
z-score of subpopulation abundance [5]: -0.33
z-score of subpopulation abundance [6]: -0.17
z-score of subpopulation abundance [7]: 0.15
z-score of subpopulation abundance [8]: 0.93
z-score of subpopulation abundance [9]: -0.34
z-score of subpopulation abundance [10]: -0.22
z-score of subpopulation abundance [11]: -0.31
z-score of subpopulation abundance [12]: -0.04
z-score of subpopulation abundance [13]: -0.02
z-score of subpopulation abundance [14]: -0.65
z-score of subpopulation abundance [15]: -0.28
z-score of subpopulation abundance [16]: 0.07

CC1=Nc2ccc(Cl)cc2S(=O)(=O)N1 [Diazoxide]
mean cell size [1]: 12.4 ± 0.1
z-score of subpopulation abundance [3]: -0.76
z-score of subpopulation abundance [4]: -0.67
z-score of subpopulation abundance [5]: 0.16
z-score of subpopulation abundance [6]: -0.86
z-score of subpopulation abundance [7]: -0.67
z-score of subpopulation abundance [8]: -1.03
z-score of subpopulation abundance [9]: -0.62
z-score of subpopulation abundance [10]: -0.17
z-score of subpopulation abundance [12]: -0.72
z-score of subpopulation abundance [13]: -0.88
z-score of subpopulation abundance [14]: -0.41
z-score of subpopulation abundance [16]: -1.32

NC[C@@H]1O[C@H](O[C@H]2[C@@H](O)[C@H](O[C@@H]3[C@@H](O)[C@H](N)C[C@H](N)[C@H]3O[C@H]3O[C@H](CO)[C@@H](O)[C@H](O)[C@H]3N)O[C@@H]2CO)[C@H](N)[C@@H](O)[C@@H]1O [Paromomycin Sulfate]
mean cell size [1]: 12.31 ± 0.12
z-score of prototroph abundance [2]: -0.33
z-score of subpopulation abundance [3]: 1.04
z-score of subpopulation abundance [4]: 0.88
z-score of subpopulation abundance [5]: -0.06
z-score of subpopulation abundance [6]: 0.2
z-score of subpopulation abundance [7]: -0.04
z-score of subpopulation abundance [8]: 1.42
z-score of subpopulation abundance [9]: 1.15
z-score of subpopulation abundance [11]: -0.2
z-score of subpopulation abundance [12]: 0.39
z-score of subpopulation abundance [13]: -0.44
z-score of subpopulation abundance [14]: 0.69
z-score of subpopulation abundance [15]: 0.8
z-score of subpopulation abundance [16]: 0.85

CO/N=C(\C(=O)N[C@@H]1C(=O)N2C(C(=O)O)=C(CSc3nc(=O)c(O)nn3C)CS[C@H]12)c1csc(N)n1 [Ceftriaxone Sodium Trihydrate]
mean cell size [1]: 12.23 ± 0.09
z-score of subpopulation abundance [3]: -1.17
z-score of subpopulation abundance [4]: 2.07
z-score of subpopulation abundance [5]: 0.09
z-score of subpopulation abundance [7]: 0.56
z-score of subpopulation abundance [8]: -0.18
z-score of subpopulation abundance [9]: -1.19
z-score of subpopulation abundance [10]: 0.14
z-score of subpopulation abundance [11]: -2.42
z-score of subpopulation abundance [12]: 0.91
z-score of subpopulation abundance [13]: 2.14
z-score of subpopulation abundance [14]: -2.14
z-score of subpopulation abundance [15]: -0.43
z-score of subpopulation abundance [16]: 0.83

COc1cc([C@@H]2c3cc4c(cc3[C@@H](O[C@@H]3O[C@@H]5CO[C@@H](C)O[C@H]5[C@H](O)[C@H]3O)[C@H]3COC(=O)[C@H]23)OCO4)cc(OC)c1O [Etoposide]
mean cell size [1]: 12.44 ± 0.11
z-score of prototroph abundance [2]: -0.82
z-score of subpopulation abundance [3]: 0.21
z-score of subpopulation abundance [4]: 0.2
z-score of subpopulation abundance [5]: 0.39
z-score of subpopulation abundance [6]: 0.15
z-score of subpopulation abundance [7]: 0.39
z-score of subpopulation abundance [8]: 0.96
z-score of subpopulation abundance [9]: 0.36
z-score of subpopulation abundance [10]: 0.37
z-score of subpopulation abundance [11]: 0.47
z-score of subpopulation abundance [13]: 0.56
z-score of subpopulation abundance [14]: 0.64
z-score of subpopulation abundance [15]: 0.64
z-score of subpopulation abundance [16]: 1.05

CCC1(C)CC(=O)NC1=O (stereo not drawn) [Ethosuximide]
mean cell size [1]: 12.6 ± 0.19
z-score of prototroph abundance [2]: -0.06
z-score of subpopulation abundance [3]: -0.27
z-score of subpopulation abundance [4]: 0.6
z-score of subpopulation abundance [6]: -0.94
z-score of subpopulation abundance [7]: 0.79
z-score of subpopulation abundance [8]: -0.21
z-score of subpopulation abundance [9]: -0.5
z-score of subpopulation abundance [10]: -0.46
z-score of subpopulation abundance [12]: 0.36
z-score of subpopulation abundance [13]: -0.1
z-score of subpopulation abundance [14]: -0.44
z-score of subpopulation abundance [15]: 1.11
z-score of subpopulation abundance [16]: 0.48

C=CCc1ccc(O)c(-c2ccc(O)c(CC=C)c2)c1 [Honokiol]
mean cell size [1]: 12.6 ± 0.22
z-score of subpopulation abundance [3]: -0.54
z-score of subpopulation abundance [4]: -0.29
z-score of subpopulation abundance [5]: -1.32
z-score of subpopulation abundance [6]: -1.34
z-score of subpopulation abundance [7]: -1.84
z-score of subpopulation abundance [8]: -0.63
z-score of subpopulation abundance [9]: -0.9
z-score of subpopulation abundance [10]: -1.64
z-score of subpopulation abundance [11]: -1.43
z-score of subpopulation abundance [12]: -0.44
z-score of subpopulation abundance [13]: -1.04
z-score of subpopulation abundance [14]: -1.19
z-score of subpopulation abundance [15]: -1.08
z-score of subpopulation abundance [16]: -0.84

N[C@@H](C(=O)N[C@@H]1C(=O)N2C(C(=O)O)=C(Cl)CS[C@H]12)c1ccccc1 [Cefaclor]
mean cell size [1]: 12.45 ± 0.095
z-score of prototroph abundance [2]: -0.66
z-score of subpopulation abundance [3]: 0.46
z-score of subpopulation abundance [4]: 0.23
z-score of subpopulation abundance [5]: 0.82
z-score of subpopulation abundance [6]: 0.49
z-score of subpopulation abundance [7]: 0.23
z-score of subpopulation abundance [8]: 0.52
z-score of subpopulation abundance [9]: 0.64
z-score of subpopulation abundance [10]: 0.41
z-score of subpopulation abundance [11]: 0.24
z-score of subpopulation abundance [12]: -0.05
z-score of subpopulation abundance [13]: -0.22
z-score of subpopulation abundance [14]: 0.37
z-score of subpopulation abundance [15]: 0.65
z-score of subpopulation abundance [16]: 0.66
